An excerpt weighted towards active compounds, which were near 10% of everything screened.
ALDH1A1 block – ALDH1A1 (human) enzyme inhibition; P00352; Purified ALDH1A1, NADH fluorescence, propionaldehyde substrate; Potency, µM (series often up to 75.3 µM), inactives show top-dose activity, negative = inhibition, usual class: inhibitors; 220,000 compounds, 7.3% hits;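 note: potency is the fitted concentration of half-maximal effect; plate controls were no enzyme wells and a reference inhibitor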
Target sequence (P00352 whole entry, looked up): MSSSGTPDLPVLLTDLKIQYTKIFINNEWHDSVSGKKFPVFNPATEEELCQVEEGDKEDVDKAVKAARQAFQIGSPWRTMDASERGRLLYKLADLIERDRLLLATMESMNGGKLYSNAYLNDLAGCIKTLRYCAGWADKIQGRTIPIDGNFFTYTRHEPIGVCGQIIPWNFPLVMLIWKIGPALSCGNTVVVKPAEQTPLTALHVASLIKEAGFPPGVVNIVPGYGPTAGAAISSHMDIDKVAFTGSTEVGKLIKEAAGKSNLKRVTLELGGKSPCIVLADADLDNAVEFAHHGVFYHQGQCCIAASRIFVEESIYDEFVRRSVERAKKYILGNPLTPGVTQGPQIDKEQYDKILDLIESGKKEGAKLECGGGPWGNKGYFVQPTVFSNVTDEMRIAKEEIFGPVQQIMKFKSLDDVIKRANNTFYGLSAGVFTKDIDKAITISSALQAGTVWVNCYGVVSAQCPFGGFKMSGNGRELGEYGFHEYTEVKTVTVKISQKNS
12-hLO inh – inhibitors of human 12-lipoxygenase (ALOX12); P18054; purified 12-hLO, xylenol orange hydroperoxide absorbance; Potency, µM (titrated, usually from 57.1 µM), without a hit: top-dose activity change, negative = inhibition, hits mostly inhibitors; 150,000 compounds, 0.12% hits; active = well fitted inhibition curve with a large enough effect; inconclusive = small, poorly fitted or top-dose-only effect; note: potency is the fitted concentration of half-maximal effect; nearly all actives have a fitted effect of over 55% in size
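Purified human 12hLO (150 nM final) was preincubated with compounds for 15 min at room temperature in 25 mM Hepes pH 7.0, 0.01% Triton X-100, then reacted with 40 uM arachidonic acid for 30 min. Hydroperoxide was detected with ferrous iron/xylenol orange.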
LMNA splice mod – changes lamin A minigene splicing in HeLa cells; 200,000 compounds, 0.01% hits; AID 1487; Potency, µM (doses to about 46.1 µM), for the others: top-dose ratio change, negative = inhibition, usual class: inhibitors; HeLa LMNA splicing GFP/RFP minigene ratio, 48 h; active = well fitted inhibition curve with a large enough effect in the signal ratio, with a control signal flat, not every such curve was filed as active; inconclusive = small, poorly fitted or top-dose-only effect, or effect the other way, or a change in a side signal; the % refers to the signal ratio; note: potency is the fitted concentration of half-maximal effect
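S3 HeLa cells stably expressing lamin A-EGFP splicing minigene plus DsRed2, 600 cells/well, 48 h compound exposure at 37C. Laser-scanning cytometry; analysed as GFP (500-530 nm)/RFP (575-640 nm) total intensity ratio; 0.5% DMSO vehicle.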
PNC inhibitor – perinucleolar compartment assembly inhibition; PC3M PTB-GFP, PNC prevalence imaging, 16 h; hits give low values; activity change (PNC), negative = inhibition, % at 10 µM; 140,000 compounds, 3.1% hits; AID 2417;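 active = readout at or below -70, meaning at least 70% loss of cells showing the perinucleolar compartment, a nuclear body marking cancer cells; inconclusive = readout between -30 and a set limit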;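 note: plate controls were DMSO wells for no effect and camptothecin positive control wells for full effect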
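Read-out is percentage of cells bearing a perinucleolar compartment, from automated 20x imaging of fixed, Hoechst-stained PC3M PTB-GFP cells. Cells were seeded 4 h, then exposed 16 h to compound (23 nl of library stock) in duplicate plates.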
HPGD block – blocks human HPGD enzyme activity; purified HPGD, NADH fluorescence kinetic, PGE2 substrate; Potency, µM, without a hit: at the highest dose activity change, negative = inhibition, hits mostly inhibitors; 150,000 compounds, 4.3% hits; AID 894; note: potency is the fitted concentration of half-maximal effect
Target sequence (P15428 whole entry, looked up): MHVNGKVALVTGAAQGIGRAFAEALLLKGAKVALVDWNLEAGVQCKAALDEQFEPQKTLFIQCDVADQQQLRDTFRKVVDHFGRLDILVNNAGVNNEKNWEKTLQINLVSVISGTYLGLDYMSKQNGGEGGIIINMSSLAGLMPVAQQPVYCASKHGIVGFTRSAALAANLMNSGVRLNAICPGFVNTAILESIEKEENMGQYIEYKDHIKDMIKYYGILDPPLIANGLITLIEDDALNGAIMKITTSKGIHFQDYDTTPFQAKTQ
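NADH formation kinetics: reaction with 30 uM PGE2 and 1 mM NAD+ (final), 20 nM enzyme, Tris-HCl pH 8 with Tween 20, after 15 min compound preincubation at room temperature. Fluorescence change, last versus first of five reads.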
Starred values were filed as active, the others as inactive; ? = inconclusive; / = no result shown; [ ] = dose if it differs, or a comment. Unless noted, calls come from the whole dose curve; as a rule, active = well fitted inhibition curve with a large enough effect (not every such curve was filed as active); inconclusive = small, poorly fitted or top-dose-only effect, or another doubt; inactive = no such curve, though single readings can be large or run the other way. Unless noted, % is set by controls: 0 for no effect and ±100 for the full control effect.

SMILES	ALDH1A1 block	12-hLO inh	LMNA splice mod	PNC inhibitor	HPGD block
Brc1ccc(-c2cn3nc4c(nc3n2)CCCC4)cc1	?	-7%	-3%	-100*	?
O=C(COC(=O)CCC(=O)c1cccs1)Nc1cccc(S(=O)(=O)N2CCOCC2)c1	-48%	9%	10%[0.0737 µM]	?	-9%
Cc1cc(/C=C2/SC(=S)N(c3ccc([N+](=O)[O-])cc3)C2=O)c(C)n1-c1cccnc1	1.3µM*	-8%	?	39	?
Cc1cc(C)cc(NC(=S)NCC2CCCO2)c1 (stereo not drawn)	-9%	-9%	-4%	?	14µM*
O=[N+]([O-])c1ccc2c(c1Nc1ccccc1)=NC1(CCCCC1)N=2	-14%	4%	7%[0.0737 µM]	-109*	-10%
N#CCCn1c(=O)n(CCC#N)c2ccccc21	5%	/	5%[46 µM]	/	/
Cc1cc(-n2c(C)cc(C(=O)CSc3nnnn3-c3ccccc3)c2C)no1	7.1µM*	-7%	?	-16	-12%
CCCCCCCCCCCCC1CO1 (stereo not drawn)	22%	-5%	/	/	-2%
COc1ccc(/C=C/C(=O)c2ccc(C)c([N+](=O)[O-])c2)cc1O	22µM*	-25%	?	43	22µM*
N=C1N(/N=C/c2ccccc2)C(=Nc2ccccc2)C(=S)N1c1ccccc1	?	-2%	12%	-100*	-21%
COc1ccc(-c2nc3cnc(N4CCN(C)CC4)nc3n(CCc3ccccc3)c2=O)cc1	?	/	25%	/	/
O=c1cc(/N=C/c2coc3c(ccc4ccccc43)c2=O)[nH]c(=S)[nH]1	?	-3%	4%	39	2.2µM*
COc1ccc(Cl)cc1NC(=S)N1CCN(c2ccccn2)CC1	3%	-10%	-21%	-6	/
COc1ccc(C)cc1NC(=O)c1cc2c(s1)CCC2	-15%	-4%	-3%	2	-4%
Cc1ccc(-n2cc3c(=O)n(C)c(=O)n(C)c3c2)cc1C	14µM*	-5%	-1%	16	-19%
Cc1ccc(-c2csc(=S)n2CC(=O)OCC(=O)NCc2ccco2)cc1	?	-6%	-18%	-29	-10%
Cc1sc(NC(=O)C2CCCC2)c(C#N)c1C	14µM*	-21%	0%	?	10µM*
O=C(Nc1ccc2nc(SCC(=O)N3CCOCC3)sc2c1)c1ccccc1Cl	/	/	-5%[46 µM]	/	/
COC(=O)c1cc(C)sc1NC(=O)CCCC(=O)O	0%	0%	9%	-119*	-13%
CCOC(=O)CSc1c(-c2ccccc2)c2cc(Cl)ccc2[nH]c1=O	?	2%	9%	-17	18µM*
CN1CCN(C(=O)/C(=C/c2ccccc2)c2ccccc2)CC1	0%	1%	2%	-1	13µM*
CCC(OC(=O)c1nsc(Cl)c1Cl)C(=O)NCc1cccs1 (stereo not drawn)	3%	4%	-6%	-20	25µM*
Cc1ccc(-n2nnnc2CCl)cc1	22µM*	/	?	/	/
CCCCC/C=C\C[C@@H](O)/C=C/C=C/C=C\[C@@H](O)CCCC(=O)O	-1%	-5%[0.00818 µM]	/	/	-19%
CCNC(=S)N/N=C/c1cc(C)n(-c2ccc(Cl)cc2)c1C	-1%	/	/	/	/
SMILES	ALDH1A1 block	12-hLO inh	LMNA splice mod	PNC inhibitor	HPGD block
COc1cc(/C=C(/C#N)c2ccc(F)cc2)ccc1Oc1ccc([N+](=O)[O-])cn1	-1%	-1%	?	8	-4%
COCCn1ccc2c(OCC(=O)Nc3ccccc3F)cccc2c1=O	/	/	22%[46 µM]	/	/
Nc1nc2ccccc2n1/N=C/c1ccc(-c2ccccc2)o1	4%	-19%	?	18	-15%
O=[N+]([O-])c1cc2oc3c(c2c(C=NCc2ccccc2)c1O)CCCC3	?	-5%	?	18	-15%
O=C(Nc1ccc(Cl)cc1)NC1CCCCC1Cc1ccco1 (stereo not drawn)	0%	-3%	3%	-9	-2%
COC(=O)/C(C#N)=C/c1ccc(OC(=O)c2ccccn2)cc1	3.5µM*	1%	6%	29	?
Cc1ccc(CSC2=NCCN2C(=O)c2ccc([N+](=O)[O-])cc2)cc1	16µM*	/	10%[46 µM]	/	/
CCc1cccc(C)c1NC(=O)COC(=O)C(NS(=O)(=O)c1ccc(Cl)cc1)C(C)O (stereo not drawn)	5%	-3%	-10%	?	-2%
COCCn1c(=O)c(-c2cccc(C#N)c2)nc2cnc(N3CCNCC3)nc21	?	2%	/	/	?
CC(=O)Nc1ccc2nc(-c3cccnc3)[nH]c2c1	?	1%	-7%	-100*	?
CCN(CC)C(=O)c1cccc(C)c1	4%	4%	0%	/	25µM*
Cc1ccc(Cn2nnc3c(=O)[nH]c(C4CCCN(C(=O)Nc5ccc(F)cc5)C4)nc32)cc1 (stereo not drawn)	4%	-8%	8%	-12	/
O=C(CCl)NC(=O)NC12CC3CC(CC(C3)C1)C2	7.9µM*	0%	?	29	-9%
COc1ccc(C(C)=O)cc1COC(=O)c1c(C)noc1C	22µM*	5%	2%	-8	-21%
CC(C)(C)c1ccc(-n2nc(C#N)c(Cl)cc2=O)cc1	13µM*	/	/	/	/
Cc1ccc(NC(=S)NC(NC(=O)c2ccco2)C(Cl)(Cl)Cl)cc1 (stereo not drawn)	28µM*	-27%	-25%	-6	-23%
Cc1ccc(N2C(=N)/C(=C3/Nc4ccccc4S3)C(c3ccccc3)C2=O)cc1 (stereo not drawn)	9.5µM*	3%	-20%	?	/
O=C(NCc1ccc2c(c1)OCO2)c1cc2ccccc2o1	9%	2%	-5%	19	?
O=C(NNC(=S)NC1CCCCC1)c1sc2ccccc2c1Cl	22µM*	0%	?	22	-29%
Cc1ccc(S(=O)(=O)CCc2ccccn2)cc1	7%	-3%	-3%	-12	-15%
N#Cc1ccc(N2C(=O)[C@@H]3C(C(=O)c4ccc5ccccc5n4)=NN[C@@H]3C2=O)cc1	7.9µM*	-2%	-3%	31	-20%
O=C(CN1CCCc2ccccc21)NC(=O)NCc1ccco1	-2%	4%	0%	17	-5%
CO[C@@H]1COC(=O)[C@H]2CCCN2C(=O)[C@@H](C)COC(=O)CCC[C@H]1C	10%[13.5 µM]	/	/	/	/
COc1ccc(Nc2ncnc3onc(C)c23)cc1Cl	/	/	8%[46 µM]	/	/
Cc1nn(-c2ccccc2)c(Cl)c1/C=C1\SC(=S)NC1=O	?	-13%	?	?	16µM*
O=c1c(-c2cccc(Cl)c2)nc2cncnc2n1Cc1ccc(F)cc1	14%	0%	/	/	-7%
CCOc1ccc(C2C(C#N)=C(N)SC(N)=C2C#N)cc1OCC	?	-21%	5%	34	22µM*
C[C@@]12CC[C@@H]3[C@@H](CC[C@H]4C[C@@H](O)CC[C@]43C)[C@H]1CC[C@@H]2c1cc(C(F)(F)F)n[nH]1	3%[13.5 µM]	3%[11.4 µM]	/	/	-2%
O=C(Nc1ccccc1C(=O)OCc1cc(=O)n2c3c(sc2n1)CCCC3)c1cccc(Cl)c1	/	/	-8%[46 µM]	/	/
O=c1c(-c2ccco2)[n+]([O-])c2ccccc2n1OCc1ccccc1F	?	0%	3%	-2	-7%

Bioassay records from PubChem.
